Measured values taken from PubChem BioAssay.
Calls of active or inactive are those of the source.

Key:
[1] = tested on: Plasmodium falciparum Sir2 (PF13_0152, Sir2A); experiment: Plasmodium falciparum Sir2A binding compounds – biochemical, small-molecule microarray, 635 nm fluorescence, primary screen (AID 1098); conditions: fluorescence 635 nm, higher = more signal;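 also: score merges spot fluorescence intensity with its signal-to-noise ratio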
[2] = probe aDKK1 binding to arrayed compounds – biochemical, biotinylated probe, 635/667 nm fluorescence, primary screen (AID 1099); conditions: small-molecule microarray, higher = more signal;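 also: score merges 667nm spot fluorescence with signal to noise across triplicate slides; reference of the scale not given here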
[3] = probe aCHRDL2 binding to arrayed compounds – biochemical, biotinylated probe, 635/667 nm fluorescence, primary screen (AID 1100); conditions: small-molecule microarray, higher = more signal
[4] = change in splice reporter luminescence, either direction, cell-based, HEK293, spliceosome inhibition project, primary screen (AID 1101); conditions: HEK293 splicing luciferase reporter, 24 h, higher = more signal, called active from +8 up or from −8 down;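 also: HEK293 cells carrying a splicing-competent luciferase reporter gene; test concentration not given here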
[5] = target: Fibroblast growth factor 10 (Homo sapiens) (UniProt O15520); experiment: compounds binding fibroblast growth factor 10 – biochemical, small-molecule microarray, 635 nm fluorescence, primary screen (AID 1102); conditions: FGF10 binding, fluorescence 635 nm, higher = more signal
Chain of Fibroblast growth factor 10 (Homo sapiens) (O15520 whole entry, looked up): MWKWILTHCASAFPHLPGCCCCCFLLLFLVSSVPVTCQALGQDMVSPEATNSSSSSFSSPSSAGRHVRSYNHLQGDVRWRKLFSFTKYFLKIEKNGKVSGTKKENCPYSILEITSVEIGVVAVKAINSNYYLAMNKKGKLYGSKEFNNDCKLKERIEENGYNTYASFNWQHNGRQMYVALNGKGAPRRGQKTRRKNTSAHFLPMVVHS

[6] = tested on: glycogen synthase kinase-3 (GSK3A per assay name; protocol says GSK3B); experiment: compounds binding glycogen synthase kinase-3 – biochemical, small-molecule microarray, 635 nm fluorescence, GSK3A, primary screen (AID 1103); conditions: fluorescence 635 nm, higher = more signal; also: the record names both GSK3A and GSK3B
[7] = target: Epidermal growth factor receptor (Homo sapiens) (UniProt P00533); experiment: compounds binding epidermal growth factor receptor – biochemical, small-molecule microarray, 635 nm fluorescence, primary screen (AID 1104); conditions: EGFR binding, higher = more signal;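 also: score merges 667 nm emission intensity with spot signal to noise over triplicate slides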
Chain of Epidermal growth factor receptor (Homo sapiens) (P00533 whole entry, looked up): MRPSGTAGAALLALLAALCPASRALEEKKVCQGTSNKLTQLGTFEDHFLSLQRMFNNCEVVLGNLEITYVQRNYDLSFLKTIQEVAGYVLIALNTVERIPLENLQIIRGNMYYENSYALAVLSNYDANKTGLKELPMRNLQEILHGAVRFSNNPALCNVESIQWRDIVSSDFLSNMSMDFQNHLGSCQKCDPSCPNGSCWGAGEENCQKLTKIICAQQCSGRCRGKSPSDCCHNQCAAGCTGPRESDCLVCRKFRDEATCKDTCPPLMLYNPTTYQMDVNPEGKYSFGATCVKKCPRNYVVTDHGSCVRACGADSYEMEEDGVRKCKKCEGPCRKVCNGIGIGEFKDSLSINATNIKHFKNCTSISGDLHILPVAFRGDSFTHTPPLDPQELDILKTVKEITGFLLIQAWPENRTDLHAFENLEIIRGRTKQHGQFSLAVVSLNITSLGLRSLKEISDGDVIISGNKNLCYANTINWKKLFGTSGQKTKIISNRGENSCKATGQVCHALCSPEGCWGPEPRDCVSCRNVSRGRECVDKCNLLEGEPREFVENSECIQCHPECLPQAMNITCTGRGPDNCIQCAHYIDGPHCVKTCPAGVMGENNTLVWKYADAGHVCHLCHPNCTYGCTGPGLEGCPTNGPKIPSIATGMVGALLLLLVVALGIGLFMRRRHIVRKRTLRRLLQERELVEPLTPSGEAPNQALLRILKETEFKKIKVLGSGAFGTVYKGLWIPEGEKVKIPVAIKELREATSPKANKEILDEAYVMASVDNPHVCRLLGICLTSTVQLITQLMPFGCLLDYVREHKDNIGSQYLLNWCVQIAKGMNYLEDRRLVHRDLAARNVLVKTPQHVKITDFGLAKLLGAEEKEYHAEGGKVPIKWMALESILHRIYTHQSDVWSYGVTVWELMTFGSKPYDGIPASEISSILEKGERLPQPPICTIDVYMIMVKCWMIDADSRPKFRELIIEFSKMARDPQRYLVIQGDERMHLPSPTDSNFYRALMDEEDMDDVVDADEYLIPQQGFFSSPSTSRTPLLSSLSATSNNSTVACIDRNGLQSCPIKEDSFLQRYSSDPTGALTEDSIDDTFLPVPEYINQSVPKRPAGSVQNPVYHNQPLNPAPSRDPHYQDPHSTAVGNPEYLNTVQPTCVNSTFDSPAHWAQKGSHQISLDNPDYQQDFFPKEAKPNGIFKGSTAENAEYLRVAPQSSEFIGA

[8] = target: Follistatin-related protein 3 (Homo sapiens) (UniProt O95633); experiment: compounds binding follistatin-related protein 3 – biochemical, small-molecule microarray, 635 nm fluorescence, primary screen (AID 1105); conditions: FSTL3 binding, higher = more signal;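 also: score merges emission near 667 nm and signal to noise per printed spot across three slides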
Chain of Follistatin-related protein 3 (Homo sapiens) (O95633 whole entry, looked up): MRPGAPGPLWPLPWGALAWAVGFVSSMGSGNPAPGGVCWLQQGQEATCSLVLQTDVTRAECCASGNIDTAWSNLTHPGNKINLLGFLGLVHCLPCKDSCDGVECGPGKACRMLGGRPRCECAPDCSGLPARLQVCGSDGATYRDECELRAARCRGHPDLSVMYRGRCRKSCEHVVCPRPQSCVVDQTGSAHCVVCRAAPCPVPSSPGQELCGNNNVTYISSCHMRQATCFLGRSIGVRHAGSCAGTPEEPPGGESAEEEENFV

[9] = target: Dickkopf-related protein 1 (Homo sapiens) (UniProt O94907); experiment: small molecules binding DKK1 protein – biochemical, small-molecule microarray, 635 nm fluorescence scan, primary screen (AID 1106); conditions: higher = more signal;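 also: score merges emission near 667 nm with signal to noise over three replicate slides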
Chain of Dickkopf-related protein 1 (Homo sapiens) (O94907 whole entry, looked up): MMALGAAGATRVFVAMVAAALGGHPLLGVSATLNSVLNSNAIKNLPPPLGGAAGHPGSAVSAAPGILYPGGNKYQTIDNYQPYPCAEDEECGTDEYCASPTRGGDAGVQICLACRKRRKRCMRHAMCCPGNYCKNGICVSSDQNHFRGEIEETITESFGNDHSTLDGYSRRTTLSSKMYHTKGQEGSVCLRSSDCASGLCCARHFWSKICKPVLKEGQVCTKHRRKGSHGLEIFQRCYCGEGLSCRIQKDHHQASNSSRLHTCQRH

[10] = tested on: Inhibin beta A chain (activin A); experiment: small molecules binding activin A – biochemical, small-molecule microarray, 635 nm fluorescence scan, primary screen (AID 1107); conditions: INHBA, higher = more signal;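 also: mouse activin A protein probed at 4.33 µg/mL on printed slides; score merges bound-protein fluorescence near 667 nm with spot signal-to-noise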

| SMILES | composite z-score [1] | composite z-score [2] | composite z-score [3] | z-score [4] | composite z-score [5] | composite z-score [6] | composite z-score [7] | composite z-score [8] | composite z-score [9] | composite z-score [10] |
| --- | --- | --- | --- | --- | --- | --- | --- | --- | --- | --- |
| CCCCCCCCCCC(O)C1C=CC2C(=O)N(c3ccccc3)C(=O)C2N1Nc1ccc(C#N)cc1 (stereo not given) | 0.905 | 0.44 | 1.09 | 1.08 (inactive) | 1.06 | 1.02 | 0.17 | 0.788 | -0.517 | 1.02 |
| C=CC[C@@H](OC(=O)Nc1ccc(SC)cc1)c1ccc(O)c(F)c1 | 0.522 | 0.0488 | 0.404 | -1.79 (inactive) | 0.214 | -0.0142 | -0.361 | 0.155 | 0.183 | 0.77 |
| CCOC(=O)C[C@H]1[C@H](OC(=O)c2ccc(C(=O)c3ccccc3)cc2)[C@@H](NC(=O)CC(C)C)c2cc(OCCCO)ccc2N1C(=O)c1ccccc1 | 0.449 | -0.0013 | -0.345 | -0.958 (inactive) | 0.515 | 0.972 | 0.141 | 1.17 | 0.95 | 0.158 |
| COc1ccc(C#Cc2ccc3c(c2)[C@]2(C(=O)N3)[C@H](C(=O)O)[C@H]3C(=O)O[C@H](c4ccccc4)[C@H](c4ccccc4)N3[C@@H]2c2ccc(O)cc2)cc1 | 1.52 | 0.734 | 0.681 | -0.264 (inactive) | -0.054 | -0.352 | -0.165 | -0.382 | -0.603 | 0.0045 |
| CCN(CC)c1ccc(N2CC=CC34O[C@@H]5/C=C\CCCOC(=O)C5[C@H]3C(=O)N(C(C)CO)[C@@H]4C2=O)cc1 (stereo not given in full) | 1.03 | -0.213 | -0.445 | -0.0084 (inactive) | -0.184 | -0.208 | -0.243 | -0.232 | 0.512 | 1.03 |
| COCC(=C=CC[C@H](O)c1ccc(CO)o1)CCO | 1.39 | 0.0057 | -0.336 | 0.191 (inactive) | 1.52 | 0.654 | -0.294 | 1.19 | 0.352 | 0.569 |
| C=CCC(OC(C)=O)[C@@H]1[C@@H](N(Cc2cc3ccccc3o2)C(=O)Cc2ccc(F)cc2)c2cc(OCCCO)ccc2N1C(=O)Cc1ccc2ccccc2c1 (stereo not given in full) | -0.255 | -0.203 | 0.426 | -0.123 (inactive) | -0.108 | -0.657 | -0.805 | -0.656 | -0.607 | 0.779 |
| COC(=O)C1(CC(C)C)C=C2C(=C(c3ccccc3)C(=O)C2C)CN1 (stereo not given) | 0.055 | 1.49 | 1.36 | 1.45 (inactive) | 0.896 | -0.713 | 0.233 | 0.261 | -1.19 | 1.53 |
| C=CC[C@@]1(C(=O)NCCCOC)N=C(c2ccc(OCCCO)cc2)O[C@@H]1c1ccccc1N=[N+]=[N-] | 0.826 | 0.648 | 0.999 | 0.0875 (inactive) | 0.919 | 0.595 | -0.276 | 0.45 | -0.178 | 0.961 |
| COC(=O)[C@@]1(Cc2ccc(F)cc2)[C@H]2c3cc(C(=O)N4CCCC4)n(CCc4c[nH]c5ccccc45)c3C[C@H]2CN1C(=O)c1ccccc1 | 0.539 | 0.948 | 1.03 | -0.593 (inactive) | 0.894 | 1.32 | 0.549 | 1.21 | 0.113 | 0.834 |
| O=C1C2C=CC(C(O)c3ccco3)N(Nc3ccccc3F)C2C(=O)N1c1ccccc1 (stereo not given) | 0.926 | 0.497 | 1.01 | 0.901 (inactive) | 0.285 | 0.179 | -0.14 | 0.338 | 0.326 | 0.75 |
| CC1CC/C=C\[C@H]2OC34C=CCN(C(C)(C)C)C(=O)[C@H]3N(CCCCCO)C(=O)[C@@H]4C2C(=O)O1 (stereo not given in full) | 0.261 | -0.27 | 0.2 | -0.0565 (inactive) | -0.899 | -0.696 | -1.08 | -0.852 | -1.16 | 0.0607 |
| CC(C)C(CO)N1C(=O)[C@@H]2[C@H]3C(=O)OCC=C[C@H]3OC23C=CCN(c2ccc(Cl)cc2)C(=O)[C@@H]13 (stereo not given in full) | -1.14 | -0.0517 | -0.0455 | 0.121 (inactive) | -0.739 | -0.889 | -0.627 | -0.93 | -0.865 | 0.653 |
